TGFb SMAD3 inh – qHTS for Inhibitors of TGF-b; Potency, µM (highest dose often 46.1 µM), for inactives: at the highest dose activity, negative = inhibition, hits mostly inhibitors; 410,000 tested, 1.2% active; HepG2 CAGA-GFP TGF-b/SMAD3 reporter, GFP fluorescence, 18 h; TGF-beta stimulated, 500 pg/mL final; AID 588855, 2011; note: potency is the fitted concentration of half-maximal effect; % is set by controls: 0 for no effect and ±100 for the full control effect; nearly all actives have a fitted effect of over 65% in size
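Inhibition was scored as loss of TGF-beta-induced (500 pg/mL final, 18 hours, 37 degrees C) GFP in HEPG2 cells carrying a CAGA-GFP reporter, in DMEM with 1% FBS. Well GFP was summed per cell; Activity was normalised to unstimulated and stimulated DMSO wells, then concentration-response fitting.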
HepG2 tox – qHTS for Inhibitors of TGF-b: Cytotox Counterscreen. 410,000 tested, 0.76% active. AID 588856, 2011. HepG2 CAGA-GFP viability, ATP luminescence, 18 h. Potency, µM (titrated, usually from 46.1 µM), for inactives: at the top dose activity change, negative = cytotoxicity, most hits filed as cytotoxic; note: potency is the fitted concentration of half-maximal effect
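CellTiter-Glo luminescence gave cytotoxicity after 18 hours at 37 degrees C. The cells were HepG2 CAGA-GFP in 1% FBS DMEM, stimulated with 500 pg/mL TGF-beta after compound addition. %Activity was normalised to no-cell wells (complete cell-killing) and DMSO (no toxicity), and curves were fitted and classified.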
S2 tox – Viability Counterscreen for Primary qHTS for Inhibitors of ATXN expression | S2 cells (HEK-293 line with an ATXN2-luciferase reporter) viability, CellTiter-Fluor protease fluorescence, 24 h | Potency, µM (titrated, usually from 56.7 µM), usual class: cytotoxic | 400,000 tested, 0.49% active | AID 651635, 2014; note: potency is the fitted concentration of half-maximal effect; nearly all actives have a fitted effect of over 40% in size
ATXN2 expr inh – Primary qHTS for Inhibitors of ATXN expression; HEK-293 ATXN2-luciferase reporter, luminescence, 24 h; Potency, µM (highest dose often 57 µM), inactives show at the top dose activity change, negative = inhibition, hits mostly inhibitors; 360,000 tested, 0.72% active; AID 1745845, 2022; note: potency is the fitted concentration of half-maximal effect; % is set by controls: 0 for no effect and ±100 for the full control effect; nearly all actives have a fitted effect of over 55% in size
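qHTS (up to 57 uM final) was run with 24 h compound exposure of reporter cells at 37 °C. Each well was multiplexed: SteadyGlo luminescence measured ATXN2-luciferase expression after a fluorogenic Gly-Phe-AFC viability readout (25 uM final).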
IL1B secr inh – qHTS for Inhibitors of Inflammasome Signaling: IL-1-beta AlphaLISA Primary Screen | activity change, % at 57.5 µM | 360,000 tested, 4.7% active | THP-1 LPS/ATP IL-1B secretion, AlphaLISA, 16 h; stronger effect = lower value | AID 743279, 2014; in the data active = activity change below about -50%; inconclusive = mostly about -30% to -49%; note: % is set by controls: 0 for no effect and ±100 for the full control effect
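Secreted IL-1B measured by AlphaLISA bead assay after 16 h compound exposure of THP-1 cells; compounds (final up to 57.5 uM) added 1 h before LPS (250 ng/mL) and ATP (1.25 mM) stimulation; lower signal means less secretion.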
Starred values were filed as active, the others as inactive; i = inactive; ? = inconclusive; . = not tested or not shown. Sampled rows, rich in hits. Any-hit rate of the full collection: about 5.7%. Unless noted, calls come from the whole dose curve; as a rule, active = well fitted curve in the direction sought with a large enough effect; inconclusive = small, poorly fitted or top-dose-only effect, or another doubt; inactive = no such curve, though single readings can be large; an effect the other way counts as inactive or inconclusive.

SMILES	TGFb SMAD3 inh	HepG2 tox	S2 tox	ATXN2 expr inh	IL1B secr inh
CC(=O)N1CCN(c2ccc(NC(=O)c3ccc(Br)o3)cc2Cl)CC1	-11%	-22%	i	.	?
CCC[C@@H](CN1CCC[C@H]1CN1C(N)=NC[C@H]1CC(C)C)N1C[C@@H](Cc2ccccc2)N(CCCC2CCCC2)C1=N	-2%	-13%	i	3%	-66*
CC(=O)Nc1ncc(Cc2cccc(Cl)c2)s1	-17%	15%	i	-14%	77
COc1cccc(Nc2nc(C(N)CCc3ccccc3)cs2)n1 (centres undefined)	?	-91%	?	28µM*	-87*
CC(C)c1ccc(C(C)NCCS(=O)(=O)c2ccc(Cl)cc2)cc1 (centres undefined)	?	-31%	i	-37%	-77*
CC1CCN(Cc2nc(Cl)c3c4c(sc3n2)CCC4)CC1	-1%	-7%	?	.	-96*
COc1ccc(CCNC(=O)c2cc(-c3ccc(C)cc3)nc3n[nH]c(-c4ccc(F)cc4)c23)cc1OC	5%	-18%	i	-18%	.
N=c1c2c(-c3ccccc3)c(-c3ccccc3)n(Cc3ccco3)c2ncn1CCCN1CCOCC1	?	-41%	i	-29%	-96*
Cc1ccccc1CNC(=O)c1oc2c(c1C)-c1nn(Cc3ccc(Cl)cc3)cc1CC2	-7%	-13%	.	.	.
Cc1cc(C2=NNC(=NC3CC3)SC2)c(C)n1Cc1ccco1	?	-41%	?	?	6
CN(C)c1ccc(NC(=O)CSC2=Nc3ccccc3C3=NC(CCC(=O)NCc4cccs4)C(=O)N23)cc1 (centres undefined)	-6%	-22%	.	.	.
CCN(CC)c1ccc2c(-c3ccc(S(=O)(=O)O)cc3S(=O)(=O)[O-])c3ccc(=[N+](CC)CC)cc-3oc2c1	32%	-25%	13µM*	?	28
CCC1(C2CCN(C(=O)c3ccc(C)cc3C)CC2)NC(=O)N(CCc2scnc2C)C1=O (centres undefined)	.	.	i	.	.
CC(C)NC(=O)c1cn([C@H]2CC[C@@H](NC(=O)/C=C/c3cccs3)CC2)nn1	.	.	i	.	.
Fc1ccc2[nH]c3c(Cl)ncnc3c2c1	0%	-18%	i	-14%	-96*
O=C(CSc1nc(-c2ccccc2)no1)N1CCCCC1	?	-6%	i	3%	.
CC(C)Cn1c(C(C)C)nc([N+](=O)[O-])c1S(=O)(=O)c1ccc(F)cc1	?	-44%	?	-25%	-89*
COc1cccc(-c2nc(CS(=O)(=O)CC(=O)NCCc3ccc(Cl)cc3)c(C)o2)c1	11µM*	-41%	.	.	.
CCn1c2ccccc2c2cc(/C=N/NC(=O)c3cccc(C)c3)ccc21	-8%	-43%	i	?	47
CCN1CCN(c2oc(-c3ccccc3)nc2S(=O)(=O)c2ccc(C)cc2)CC1	18%	-32%	i	-2%	-56*
FC(F)(F)c1cc(CCN2CCNC[C@@H]2c2ccccc2)cc(C(F)(F)F)c1	?	-86%	35µM*	?	?
COc1ccc(/C(N)=N/OC(=O)Cc2ccc(OC)c(OC)c2)cc1	1%	-11%	i	-12%	-78*
O=C(Nc1ccc(OCc2cc(=O)n3c4c(sc3n2)CCCC4)cc1)c1ccccc1	29%	-35%	i	7%	.
COc1ccc(Cl)cc1NC(=O)CSc1cn(CC(=O)N2CCCCCC2)c2ccccc12	?	-8%	.	.	.
Cc1ccc(C)c(N2CCN(C(=O)c3cc4c(=O)n(Cc5cccs5)ccc4nc3C)CC2)c1	10%	16%	?	?	.
SMILES	TGFb SMAD3 inh	HepG2 tox	S2 tox	ATXN2 expr inh	IL1B secr inh
CN(C)CCN=Cc1c(O)n(Cc2ccccc2)c(=O)c2ccccc12	2%	3%	.	-5%	-15
CC(NC(=O)/C(C#N)=C/c1ccc(N2CCOCC2)cc1)c1ccccc1 (centres undefined)	-1%	-22%	i	-17%	?
O=C(Nc1ccccc1N1CCN(C(=O)c2ccc(Cl)cc2)CC1)c1ccc([N+](=O)[O-])o1	?	-14%	?	?	-76*
O=Nc1ccc(O)c2ncccc12	?	-96%	16µM*	.	-98*
CC(=O)NC1CCCC1C#N (centres undefined)	-5%	1%	.	.	.
N#Cc1ccc(NC(=O)COc2ccccc2C(=O)Nc2ccccc2)cc1	-9%	-13%	.	.	.
CCC/C=C/c1ccc(CN2C(C(C)C)C(=O)N(Cc3cn(Cc4ccco4)nn3)CCS2(=O)=O)cc1 (centres undefined)	11µM*	-109%	?	?	?
C=CCN(C(=O)CCc1ccccc1OC)c1nc(-c2ccc(S(C)(=O)=O)cc2)cs1	1%	4.5µM*	i	6%	-57*
O=C(Nn1c(C2CCCCC2)nc2ccccc2c1=O)c1ccc(Cl)c([N+](=O)[O-])c1	?	-24%	i	-23%	-224*
COc1cc(N=Nc2ccc(C(=O)N(C)C)cc2)c(C)cc1N	16%	-9%	i	58%	2
O=C(CSc1ccccc1)Nc1cccc(NC(=O)c2ccco2)c1	-7%	-4%	i	7%	18
COc1ccc(CN(C)Cc2cc(=O)oc3cc(C)c(C(C)C)cc23)cc1OC	?	-7%	i	-24%	-58*
CCNC1CCC(Nc2ccnc3cc(Cl)ccc23)CC1 (centres undefined)	-20%	-26%	?	?	-98*
COc1ccc(N(C)S(=O)(=O)c2ccc(Cl)c(C(=O)NCCc3ccc(Cl)cc3)c2)cc1	-36%	-12%	i	?	-56*
CCCCNCc1nc2ccccc2c(=O)[nH]1	-2%	-6%	i	22%	-52*
COc1cc(NC(=O)c2ccc(F)cc2)c(OC)cc1Cl	-14%	-24%	i	-1%	7
COC(=O)c1cn(C(=O)/C=C/c2ccc(OC)c(OC)c2)c2ccccc12	8%	-3%	?	?	-69*
O=C(CCCCCn1c(=O)c2sccc2n(Cc2ccc(Cl)cc2)c1=O)NCc1ccc2c(c1)OCO2	2%	-23%	.	.	.
O=C(O)/C=C/C(=O)c1c(-c2ccccc2)[nH]c2ccccc12	13µM*	-2%	i	7%	9
O=c1oc2c(O)c(O)cc3c(=O)oc4c(O)c(O)cc1c4c23	6%	2%	i	4%	-51*
COC(=O)C(Cc1ccc(O)cc1)NC(=O)c1ccc2c(c1)OCCO2 (centres undefined)	-30%	-1%	i	19%	-98*
COC(=O)C1CCCCN1Cc1ccc2c(c1)CN(Cc1cn[nH]c1-c1ccc(F)cc1)CCO2 (centres undefined)	.	.	i	.	.
CN(C)c1ccc(NC(=O)Cn2cc(S(=O)(=O)Cc3ccccc3Cl)c3ccccc32)cc1	.	-21%	.	.	.
Cc1ccc2c(c1)ncc[n+]2CC(=O)c1ccc(F)cc1	?	-29%	.	.	.

Compound activity deposited in PubChem BioAssay by National Center for Advancing Translational Sciences (NCATS).
